IDE exosite inh = exo-site inhibitors of human IDE, primary screen, biochemical, fluorescence anisotropy, probe displacement. Insulin-degrading enzyme (Homo sapiens), P14735. purified IDE, FL-6b probe fluorescence polarization; active compounds read low. z-score at 20 µM. actives 6.3% (n = 17,000);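 active means z-score of -3 or lower, meaning strong loss of probe binding signal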;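 further: His-tagged human IDE residues 42-1019 made in E. coli with 30 nM FL-6b probe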
Target sequence (P14735 42-1019 limits assumed): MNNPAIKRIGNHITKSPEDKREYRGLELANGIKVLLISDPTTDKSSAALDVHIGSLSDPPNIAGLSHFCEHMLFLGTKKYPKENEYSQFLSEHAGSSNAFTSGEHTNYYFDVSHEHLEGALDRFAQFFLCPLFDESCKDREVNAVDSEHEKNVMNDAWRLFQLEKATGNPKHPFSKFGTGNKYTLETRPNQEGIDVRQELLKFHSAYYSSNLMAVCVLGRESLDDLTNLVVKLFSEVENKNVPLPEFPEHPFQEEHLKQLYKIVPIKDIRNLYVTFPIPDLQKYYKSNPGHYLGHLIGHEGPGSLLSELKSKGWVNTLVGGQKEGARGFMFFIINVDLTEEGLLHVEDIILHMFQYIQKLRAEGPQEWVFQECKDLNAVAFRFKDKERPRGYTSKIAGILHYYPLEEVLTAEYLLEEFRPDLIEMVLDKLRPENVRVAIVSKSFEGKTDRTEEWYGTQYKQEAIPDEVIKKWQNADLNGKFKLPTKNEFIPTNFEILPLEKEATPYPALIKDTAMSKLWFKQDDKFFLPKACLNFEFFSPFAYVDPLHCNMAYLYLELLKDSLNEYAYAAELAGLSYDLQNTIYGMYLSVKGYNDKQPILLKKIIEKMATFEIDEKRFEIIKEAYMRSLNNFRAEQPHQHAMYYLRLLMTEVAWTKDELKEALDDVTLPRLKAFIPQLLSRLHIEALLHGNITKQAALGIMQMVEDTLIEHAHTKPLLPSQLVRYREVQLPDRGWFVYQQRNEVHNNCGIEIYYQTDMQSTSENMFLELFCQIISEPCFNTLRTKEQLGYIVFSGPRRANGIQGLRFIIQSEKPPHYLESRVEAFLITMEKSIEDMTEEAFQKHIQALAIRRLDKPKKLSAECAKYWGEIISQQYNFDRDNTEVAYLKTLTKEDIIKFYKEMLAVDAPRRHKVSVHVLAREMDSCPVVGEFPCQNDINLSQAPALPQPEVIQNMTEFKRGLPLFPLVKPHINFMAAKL
* hit, by the source's call; ! = not active in a repeat. The sample as a whole holds a higher share of hits than the screen did.

SMILES	IDE exosite inh
CC(C)CC#Cc1ccc([C@@H]2[C@H]3CN(C(=O)Nc4cc(F)ccc4F)CC(=O)N3[C@H]2CO)cc1	0.91
O=C(Nc1cc(F)ccc1F)N1CC(=O)N2[C@@H](CO)[C@H](c3ccc(-c4cccc(F)c4)cc3)[C@@H]2C1	1.2
COc1cccc(C#Cc2ccc([C@H]3[C@@H](CO)N4C(=O)CN(C(=O)c5ccccc5)C[C@H]34)cc2)c1	-3.8*
COc1cccc(NC(=O)Nc2ccc3c(c2)C(=O)N(C)C[C@@H](OC)[C@H](C)CN[C@@H](C)CO3)c1	0.18
COc1cccc(-c2ccc([C@H]3[C@H](CO)N4C(=O)CN(C(=O)c5cccnc5)C[C@@H]34)cc2)c1	-1.9
C[C@@H]1CN([C@H](C)CO)S(=O)(=O)c2ccc(C#CC3(O)CCCC3)cc2O[C@@H]1CN(C)C(=O)Nc1cccc(F)c1	-0.72
CCCC#Cc1ccc([C@H]2[C@H]3CN(S(=O)(=O)CC)CCCCN3[C@H]2CO)cc1	2.3
CC(=O)N1CC(=O)N2[C@H](CO)[C@@H](c3ccc(-c4cccc(C(=O)N(C)C)c4)cc3)[C@H]2C1	3.3
CC(C)C#Cc1ccc([C@H]2[C@@H](CO)N3C(=O)CN(C(=O)c4ccccn4)C[C@H]23)cc1	0.18
COc1cccc(CN2CC3(C2)CN(C(=O)C2CC2)[C@H](CO)c2[nH]c4cc(OC)ccc4c23)c1	0.32
N#C[C@@H]1[C@H](c2ccc(C#CC3CCCC3)cc2)[C@H](CO)N1C(=O)Cc1ccccn1	2.4
N#Cc1cccc(-c2ccc(C3[C@@H]4CN(C(=O)C5CCOCC5)C[C@H]3N4)cc2)c1 (stereo partly specified)	1
O=C(C1CCCCC1)N1CC(=O)N2[C@H](C1)[C@@H](c1ccc(-c3cccnc3)cc1)[C@@H]2CO	-0.83
CO[C@H]1CC[C@H]2CCN(C)C(=O)[C@@H](C)N(C)C(=O)c3cccc(C#N)c3OC[C@@H]1O2	1.6
CCS(=O)(=O)Nc1ccc2c(c1)C(=O)N(C)[C@@H]1CC[C@H](CC(=O)NC3CCCCC3)O[C@@H]1CO2	0.12
O=C(C1CCOCC1)N1CC(=O)N2[C@H](CO)[C@H](c3ccc(C#Cc4cccc(F)c4)cc3)[C@@H]2C1	-8.2*
CCC(=O)N1[C@H](CNC(C)=O)[C@H](c2ccc(-c3ccc(F)cc3)cc2)[C@@H]1CO	0.7
Cc1ccc(S(=O)(=O)NCC[C@@H]2CC[C@@H](NC(=O)c3cccnc3)[C@H](CO)O2)cc1	1.8
Cc1cccc(-c2ccc(C3[C@@H]4CNC[C@H]3N4)cc2)c1 (stereo partly specified)	0.37
COc1ccc(-c2ccc([C@@H]3[C@@H](CO)N4C(=O)CNC[C@@H]34)cc2)cc1	4.8
COc1ccc(-c2ccc(C3[C@H]4CNC[C@@H]3N4S(=O)(=O)Cc3ccccc3)cc2)cc1 (stereo partly specified)	0.067
COc1ccccc1NC(=O)N1CCCCN2[C@H](CO)[C@H](c3ccc(-c4cccc(C)c4)cc3)[C@@H]2C1	-0.063
Cc1cccc(-c2ccccc2[C@H]2[C@@H](C#N)N(c3ncc(-c4ccccc4)s3)[C@@H]2CO)c1	-0.17
O=C(Nc1nccs1)[C@@H]1[C@@H](CO)[C@@H]2Cn3c(cccc3=O)[C@H]1N2C(=O)C1CC1	-0.5
COCC(=O)N1CC2(C1)CN(Cc1ccccc1F)[C@H](CO)c1[nH]c3cc(OC)ccc3c12	-2.2
SMILES	IDE exosite inh
COc1cccc(-c2ccc([C@@H]3[C@@H](CO)N4C(=O)CN(C(=O)C5CCC5)C[C@@H]34)cc2)c1	-12*
CO[C@H]1CN(C)C(=O)c2cc(NC(=O)c3ccc(Oc4ccccc4)cc3)ccc2OC[C@H](C)NC[C@H]1C	-14*!
CC(=O)N1CCCCN2[C@H](CO)[C@@H](c3ccc(C#Cc4ccccc4F)cc3)[C@@H]2C1	-7.5*
COc1ccc(NC(=O)N2CCCCN3[C@H](CO)[C@H](c4ccc(-c5ccccc5F)cc4)[C@H]3C2)cc1	0.79
O=C(c1ccccc1)N1CC(=O)N2[C@H](CO)[C@H](c3ccc(C#Cc4ccccc4)cc3)[C@H]2C1	-5.3*
O=C(Nc1cccc(F)c1)N1CC(=O)N2[C@H](CO)[C@@H](c3ccc(-c4ccc(F)cc4)cc3)[C@H]2C1	0.87
Cc1ccc(OC(=O)N(C)C[C@@H]2OCc3ccccc3-c3ccccc3C(=O)N([C@@H](C)CO)C[C@@H]2C)cc1	0.021
CCCC#Cc1ccc([C@H]2[C@@H](CO)N(C(C)=O)[C@@H]2CNC(=O)C2CC2)cc1	-0.67
O=C(C1CCOCC1)N1CC(=O)N2[C@H](C1)[C@@H](c1ccc(C#CCc3ccccc3)cc1)[C@@H]2CO	-0.15
CCC(=O)N1[C@@H](CO)[C@H](c2ccccc2)C12CN(C(=O)c1ccc3c(c1)OCO3)C2	0.26
O=C(C1CCOCC1)N1CC(=O)N2[C@H](CO)[C@@H](c3ccc(C#Cc4cccc(F)c4)cc3)[C@H]2C1	-4.4*
O=S(=O)(c1ccccc1F)N1CCCCN2[C@H](C1)[C@H](c1ccc(-c3ccccc3)cc1)[C@@H]2CO	0.64
CCCNC(=O)N1[C@H](CNC(=O)c2ccccc2)[C@@H](c2ccccc2)[C@@H]1CO	2.2
CN(C)CC#Cc1ccc([C@H]2[C@@H](CO)N3CCCCN(C(=O)C4CCC4)C[C@H]23)cc1	0.063
CCC(=O)NC[C@H]1[C@@H](c2ccc(-c3cccc(F)c3)cc2)[C@@H](CO)N1C(=O)CC	1.5
CC(=O)N1[C@H](CO)[C@H](c2ccccc2)[C@@H]1CN(C(=O)c1ccccc1)C(C)C	1.3
Cc1ccccc1S(=O)(=O)N1CCCCN2[C@@H](CO)[C@@H](c3ccc(-c4cncnc4)cc3)[C@@H]2C1	-4.3*
O=C(c1ccc2c(c1)OCO2)N1CC(=O)N2[C@H](CO)[C@H](c3ccc(C#Cc4ccccc4)cc3)[C@H]2C1	0.044
COc1cccc(NC(=O)N2CC(=O)N3[C@H](CO)[C@@H](c4ccc(C#CCC5CCCC5)cc4)[C@H]3C2)c1	0.063
COc1cccc(-c2ccc([C@@H]3[C@H](CO)N4C(=O)CN(C(=O)CN5CCOCC5)C[C@@H]34)cc2)c1	-6.3*
Cc1ccccc1S(=O)(=O)N1CCCCN2[C@@H](CO)[C@H](c3ccc(-c4cncnc4)cc3)[C@@H]2C1	3.7
COc1cccc(-c2ccc([C@H]3[C@@H](CO)N4C(=O)CN(C(=O)c5ccncc5)C[C@@H]34)cc2)c1	-8.6*
CO[C@H]1CN(C)C(=O)c2ccc(NC(C)=O)cc2OC[C@@H](C)N(C(=O)c2cnccn2)C[C@@H]1C	0.93
CCCNC(=O)N1[C@H](CO)[C@@H](c2ccccc2-c2ccc(OC)cc2)[C@@H]1C#N	0.35
CC[C@@H]1C/C=C\CCNC(=O)C[C@H](c2ccccc2)C(=O)N1	-0.11
SMILES	IDE exosite inh
O=C(NC1CCC1)[C@@H]1[C@@H](CO)[C@@H]2Cn3c(ccc(-c4ccncc4)c3=O)[C@H]1N2Cc1cocn1	0.37
COCC(=O)N1CCCCN2[C@H](C1)[C@@H](c1ccc(C#Cc3ccccc3)cc1)[C@@H]2CO	-5.9*
COc1ccccc1CN1[C@@H]2Cn3c(cccc3=O)[C@H]1[C@@H](C(=O)N1CCc3ccccc3C1)[C@@H]2CO	0.058
COc1cccc(-c2ccc([C@@H]3[C@@H](CO)N(C(=O)Cc4ccccc4)[C@H]3C#N)cc2)c1	3.6
O=C(Cc1ccncc1)N1CC(=O)N2[C@H](CO)[C@H](c3ccc(-c4cccc(F)c4)cc3)[C@@H]2C1	-1.5
Cc1ccccc1-c1ccc(C2[C@@H]3CN(C(=O)c4ccc(F)cc4)C[C@H]2N3)cc1 (stereo partly specified)	-10*!

Compound activity: PubChem BioAssay, Broad Institute
